Test results from PubChem BioAssay (Tox21).
Where “and” joins values, the source holds several entries; their conditions need not be identical. Equal entries are not always repeated. Records with an inconclusive call do not appear. Where a call stands in place of a potency, no number is given. A number with no mark means an inactive call. Calls of active or inactive are those of the source. Calls follow the shape of the dose curve; as a rule, active = well fitted cell-killing curve with a large enough effect in the repeat runs; inconclusive = weak or mixed curves, or effect the other way; inactive = no such curve, though single readings can be large or run the other way.
Potency is read from the fitted curve at half-maximal effect.

Experiment: qHTS assay to identify small molecule agonists of the farnesoid-X-receptor (FXR) signaling pathway - cell viability counter screen (AID 743218); also: nearly all actives have a fitted effect of over 45% in size
Conditions: FXR-bla HEK293T viability, CellTiter-Glo luminescence, 16 h; series mostly up to 62.6 µM; viability change, negative = cytotoxic: at the top concentration
Description: U.S. Tox21 Program National Center for Advancing Translational Sciences [NCATS] NIH Chemical Genomics Center [NCGC] U.S. Environmental Protection Agency [EPA] National Institutes of Environmental Health Sciences [NIEHS] National Toxicology Program [NTP] U.S. Food and Drug Administration [FDA] Tox21 Assay Overview: The farnesoid-X-receptor (FXR), a nuclear hormone receptor, is highly expressed in liver, intestine, kidney and adrenal cortex. Natural ligands of FXR are the bile acids (Cholic acid, Chenodeoxy cholic acid etc). FXR is an important regulator of diverse metabolic pathways, including the bile acid homeostasis, lipid and glucose metabolisms. FXR regulates the expression of target genes by binding either as a monomer or as a heterodimer with the retinoid X receptor (RXR). Numerous studies have reported that FXR exerts protective function during cholestasis, diabetes, liver regeneration, and cancer. To identify compounds that activate FXR signaling, GeneBLAzer FXR-UAS-bla HEK 293T cell line (Invitrogen, Carlsbad, CA) containing a beta-lactamase reporter gene under the control of a UAS response element was used to screen the Tox21 10K compound library. The cytotoxicity of the Tox21 compound library against the FXR-bla cell line was tested in parallel by measuring the cell viability using CellTiter-Glo assay in the same wells.
Tox21 Assay Protocol Summary: FXR-bla cells were dispensed at 5000 cells/5uL/well in 1536-well black wall/clear bottom plates using a Multidrop Combi (Thermo Fisher Scientific, Waltham, MA) dispenser. After the assay plates were incubated at 37 C and 5% CO2 for 5 h, 23 nL of compounds dissolved in DMSO, positive controls or DMSO only was transferred to the assay plate by a Pintool station (Kalypsys, San Diego, CA). The assay plates were incubated at 37C for 16 h. After 1 uL of LiveBLAzerTM B/G FRET substrate was added using a Bioraptr Flying Reagent Dispenser (FRD) workstation (Beckman Coulter, Indianapolis, IN), the plates were incubated at room temperature for 2 h, and fluorescence intensity was measured by an Envision plate reader (PerkinElmer, Shelton, CT). For cell viability readout that measures cytotoxicity, 4uL/well of CellTiter-Glo reagent was added into the assay plates using a Bioraptr FRD. After 30 min incubation at room temperature, the luminescence intensity in the plates was measured using a ViewLux plate reader (PerkinElmer).
In the case of `CC(C)OB(OC(C)C)OC(C)C`, the Potency is reported as “inactive”.
With `O=Cc1ccccc1O` the “viability change, negative = cytotoxic” value was -0.226%.
For `c1cc(-c2ccncc2)ccn1`, the Potency was “inactive”.
For `OC1CCCCCCCCCCC1`, the Potency was “inactive”.
With `COc1ccccc1/C=C/C=O` the Potency was “inactive”.
In the case of `CC(C)=CCCC(C)CCO` (stereo not given), the “viability change, negative = cytotoxic” value is reported as 10.7%.
For `CCCCOCCOCCO`, the Potency was “inactive”.
In the case of `Nc1ccc(Cl)cc1Cl`, the Potency is reported as “inactive”.
With `CCCC(=O)O` the Potency was “inactive”.
For `Nc1ccc(S(=O)(=O)Nc2cnc3ccccc3n2)cc1`, the Potency was “inactive”.
For `O=CCc1ccccc1`, the Potency was “inactive”.
For `CC(=O)c1ccccn1`, the Potency was “inactive”.
In the case of `CC1=CCC(C(C)(C)O)CC1` (stereo not given), the “viability change, negative = cytotoxic” value is reported as 1.12%.
In the case of `O=CCCCC=O`, the Potency is reported as “inactive”.
In the case of `O=C(c1ccc(OCCN2CCCCC2)cc1)c1c(-c2ccc(O)cc2)sc2cc(O)ccc12`, the Potency is reported as 49 µM (active) and 12.3 µM (active) and 23.7 µM (active).
With `CC(=O)CC/C=C(\C)CCC=C(C)C` the Potency was “inactive”.
With `CC(C)(C)NC(=O)[C@H]1CC[C@H]2[C@@H]3CC[C@H]4NC(=O)C=C[C@]4(C)[C@H]3CC[C@]12C` the Potency was “inactive”.
With `CCCCC(CC)COCC1CO1` (stereo not given) the Potency was “inactive”.
For `CCCCCCCCCCCO`, the “viability change, negative = cytotoxic” value was -2.55% [at 81.1 µM].
For `CCC(C)c1ccccc1O` (stereo not given), the Potency was “inactive”.
With `O=C(c1ccccc1)c1ccccc1O` the Potency was “inactive”.
In the case of `O=C(O)c1ccccc1Nc1cccc(C(F)(F)F)c1`, the Potency is reported as “inactive”.
For `COC(=O)C1=C(C)NC(C)=C(C(=O)OCCN(C)Cc2ccccc2)C1c1cccc([N+](=O)[O-])c1` (stereo not given), the Potency was 24.4 µM (active) and 29.8 µM (active).
For `Cn1cnc([N+](=O)[O-])c1Sc1ncnc2nc[nH]c12`, the “viability change, negative = cytotoxic” value was -14.8%.
For `c1ccc2sc(SSN3CCOCC3)nc2c1`, the Potency was “inactive”.
For `O=C(/C=C/C=C/c1ccc2c(c1)OCO2)N1CCCCC1`, the “viability change, negative = cytotoxic” value was 0%.
In the case of `Cc1cc2nc3c(=O)[nH]c(=O)nc-3n(C[C@H](O)[C@H](O)[C@H](O)CO)c2cc1C`, the Potency is reported as “inactive”.
For `CCOCCOCCO`, the Potency was “inactive”.
With `CCC(C)OC(=O)c1ccc(O)cc1` (stereo not given) the Potency was “inactive”.
In the case of `Cc1ccc(C)c(O)c1C`, the Potency is reported as “inactive”.
With `c1ccc2cc(Nc3ccc(Nc4ccc5ccccc5c4)cc3)ccc2c1` the “viability change, negative = cytotoxic” value was -0.46%.
For `Nc1ccc(Nc2ccccc2)cc1`, the Potency was “inactive”.
For `CC(C)OC(=O)C(C)(C)Oc1ccc(C(=O)c2ccc(Cl)cc2)cc1`, the Potency was “inactive”.
For `COc1cc([C@@H]2c3cc4c(cc3[C@H](O)[C@H]3COC(=O)[C@H]23)OCO4)cc(OC)c1OC`, the Potency was “inactive”.
In the case of `c1ccncc1`, the Potency is reported as “inactive”.
For `NC=O`, the Potency was “inactive”.
In the case of `O=C(c1ccccc1)c1ccc(O)cc1O`, the Potency is reported as “inactive”.
For `c1ccc2c(c1)Oc1ccccc1S2`, the “viability change, negative = cytotoxic” value was 13.7%.
In the case of `O=S(=O)(O)c1ccc(O)cc1`, the Potency is reported as “inactive”.
For `OCCO`, the Potency was “inactive”.
